Test results reported in PubChem BioAssay AID504834 (National Center for Advancing Translational Sciences (NCATS), 2011).
In all, about 320,000 compounds went through this assay and about 22,000 (6.9%) were called active. Not shown: some 27% with an inconclusive outcome. The list comes from a sample in which actives are over-represented; it also holds similar structures and randomly drawn compounds. A number with no mark means an inactive call. Calls come from the whole dose curve; as a rule, active = well fitted inhibition curve with a large enough effect; inconclusive = small, poorly fitted or top-dose-only effect, or another doubt; inactive = no such curve, though single readings can be large or run the other way.

Experiment: Primary qHTS for delayed death inhibitors of the malarial parasite plastid, 96 hour incubation
Settings: P. falciparum luciferase reporter growth; series mostly up to 28.7 µM; activity change, negative = inhibition: at the top concentration
Outline: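 P. falciparum expressing integrated firefly luciferase grown in erythrocytes (2% hematocrit, 0.05% parasitemia final) with compounds for 96 hours at 37 C, 5% CO2. Growth inhibition read as loss of luminescence after adding luciferase detection reagent.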
% is set by controls: 0 for no effect and ±100 for the full control effect; potency is the fitted concentration of half-maximal effect.

Row | Compound | activity change, negative = inhibition [%] | Potency
1 | CCCC(C)C(=O)NCc1ccncc1 (stereo not given) | 0 | –
2 | NC(=O)CSc1nnc(NC(=O)c2ccc(Br)o2)s1 | 24.6 | –
3 | O=C(CSc1nnc(SCc2ccc(F)cc2)s1)Nc1ccc(C(=O)O)cc1 | 175 | –
4 | CCc1ccccc1NC(=O)Cc1cn(C)c2ccccc12 | – | 13.1 µM (active)
5 | CC1=CCC2C(=O)N(c3cccc(C(=O)NC(C)c4ccccc4)c3)C(=O)C2C1 (stereo not given) | -2.07 | –
6 | COc1ccc(CN2CC(C(=O)NC3CCCCC3)CC2=O)cc1 (stereo not given) | 23.7 | –
7 | COc1ccccc1/C=C/C(=O)NC1CC2CCC1C2 (stereo not given) | 9.8 | –
8 | CCc1ccc(S(=O)(=O)Nc2cc3c(cc2N2CCCCC2)n(C)c(=O)c(=O)n3C)cc1 | 12.4 | –
9 | Cc1ccc(S(=O)(=O)N(C)c2nc3ccccc3n3c(C(C)C)nnc23)cc1 | – | 11.7 µM (active)
10 | CCCCCOC(=O)NCCOC(=O)Nc1ccc(C(=O)OCC)cc1 | – | 11.7 µM (active)
11 | CC1CCN(S(=O)(=O)c2ccc3c(c2)n(C)c(=O)n3C)CC1 | 39.9 | –
12 | O=C(CC(c1ccccc1)c1ccccc1)NCC(O)c1ccc([N+](=O)[O-])cc1 (stereo not given) | -27.2 | –
13 | COc1cccc(NC(=O)CSc2nccn(-c3ccc4c(c3)OCCO4)c2=O)c1 | 23 | –
14 | CCCCC(=O)Nc1c2c(nn1-c1ccc([N+](=O)[O-])cc1)CS(=O)(=O)C2 | 14.9 | –
15 | N=c1c2c3c(sc2ncn1N)CCCC3 | -21.6 | –
16 | Cc1cc(=O)oc2cc(OCC(=O)Nc3nnc(C4CC4)s3)ccc12 | 24.1 | –
17 | CCCc1ccc(OCC(O)CN2CCN(C(=O)OCC)CC2)cc1 (stereo not given) | 39.9 | –
18 | CC(C)=N/N=C1/NC(=O)C(Cc2ccccc2)S1 (stereo not given) | 252 | –
19 | COc1ccc(-c2nnc(SCC(=O)c3cccs3)o2)c(OC)c1 | 7.45 | –
20 | Cn1nnnc1SCC(=O)Nc1nc2ccccc2s1 | 13.8 | –
21 | COc1ccccc1CNS(=O)(=O)c1cc(C(=O)NCc2ccccn2)c(Cl)cc1Cl | -11.1 | –
22 | O=C(CSc1ncccn1)N1CCCC1 | 0.0556 | –
23 | COc1ccc(-c2cc(C(=O)NCCCN3CCOCC3)no2)cc1 | 23.3 | –
24 | COc1ccc(S(=O)(=O)N2CCOCC2)cc1NC(=O)Cc1coc2cc(C)ccc12 | -11.9 | –
25 | COc1ccccc1N1CCN(C(=O)CSc2ncnc3c2cnn3-c2ccc(C)c(C)c2)CC1 | 3.67 | –

Row | Compound | activity change, negative = inhibition [%] | Potency
26 | CCc1cccc(C)c1N(C(=O)Cn1c(CO)nc2ccccc21)C(C)COC (stereo not given) | 0.927 | –
27 | Cc1cccc(N2CC(C(=O)Nc3ccccc3N3CCCC3)CC2=O)c1C (stereo not given) | – | 5.22 µM (active)
28 | Cn1cc(/C=C/C(=O)N2CCCC(C(=O)c3ccc(C(F)(F)F)cc3)C2)cn1 (stereo not given) | – | 10.4 µM (active)
29 | N#CCCN1CCN(S(=O)(=O)c2ccc(S(=O)(=O)NC3CCCCC3)cc2)CC1 | – | 8.28 µM (active)
30 | Cc1ccc2nc(Nc3ccccc3)cc(C)c2c1 | 213 | –
31 | O=C(NCCS(=O)(=O)N1CCN(c2ccc(F)cc2)CC1)c1ccc2c(c1)OCO2 | 23.3 | –
32 | COc1ccc(C2CC(c3cccs3)=NN2C(=O)CSc2nnc(N)s2)cc1OC (stereo not given) | – | 10.4 µM (active)
33 | CCC(C)Sc1nc2c(cnn2-c2ccc(F)cc2)c(=O)[nH]1 (stereo not given) | 6.68 | –
34 | CCN(CC)S(=O)(=O)c1ccc(Cl)c(C(=O)NCCN2CCOCC2)c1 | -25.2 | –
35 | Cc1csc(NC(=O)CSc2nc(=O)n(CCCN(C)C)c3c2CCC3)n1 | 5.37 | –
36 | CC1=NNC(=O)C1CC(=O)N/N=C/c1ccncc1 (stereo not given) | 31.8 | –
37 | Cc1ccc(NC(=O)C2CC(c3ccc(F)cc3)=NO2)cc1 (stereo not given) | – | 4.15 µM (active)
38 | O=C(Nc1c(Cl)cccc1Cl)C1CCC1 | – | 10.4 µM (active)
39 | Cc1occc1C(=O)NC1CCCN(Cc2ccc(CC(C)C)cc2)C1 (stereo not given) | 42.7 | –
40 | Cc1ccc(SCC(=O)NNC(=O)c2ccc(S(C)(=O)=O)cc2)cc1 | 48.6 | –
41 | COc1ccccc1-c1nn(Cc2ccccc2)cc1C(=O)N1CCN(c2ncccn2)CC1 | – | 13.1 µM (active)
42 | COCCCNC(=O)CN1C(=O)CSc2ccc(S(=O)(=O)N3CCOCC3)cc21 | 6.67 | –
43 | Fc1ccc(-c2ccc(NCCN3CCOCC3)nn2)cc1 | 15.4 | –
44 | COc1ccc(/C=C/C(=O)c2ccc(OC)cc2O)cc1 | 0.573 | –
45 | Cn1c2ccccc2c2cc(/C=C(\NC(=O)c3ccccc3)C(=O)NCC(=O)O)ccc21 | -24.1 | –
46 | CC(=O)N1CCc2c(sc(NC(=O)CCS(=O)(=O)c3ccc(C)cc3)c2C(N)=O)C1 | -29.3 | –
47 | CSc1ccccc1NC(=O)COC(=O)CCCOc1ccc(C)cc1 | 21.6 | –
48 | O=C(NCc1ccccc1Cl)NC(=O)c1csc([N+](=O)[O-])c1 | 10.9 | –
49 | Cn1c(CNC(=O)c2ccco2)nnc1SCC(=O)N1CCN(c2ccccc2)CC1 | -1.11 | –
50 | Cc1ccc(S(=O)(=O)N(CC(O)CN2C(=O)NC(C)(C)C2=O)c2cccc([N+](=O)[O-])c2)cc1 (stereo not given) | 3.55 | –

Row | Compound | activity change, negative = inhibition [%] | Potency
51 | N#Cc1c(-c2ccccc2)cc(-c2ccccc2)nc1SCC(=O)O | 35.1 | –
52 | CCN(CC(=O)N1CCCC1)S(=O)(=O)c1ccc(F)cc1 | -18.8 | –
53 | CCc1ccc(C(=O)COC(=O)c2ccco2)cc1 | -16.8 | –
54 | CCOc1ccccc1C1CC(c2cccc(NS(C)(=O)=O)c2)=NN1C(=O)c1ccccc1 (stereo not given) | – | 13.1 µM (active)
55 | O=C(Nc1cccc2ccccc12)N1CCC2(CC1)OCCO2 | -27.2 | –
56 | CN1CCC[C@@H]1CCO[C@](C)(c1ccccc1)c1ccc(Cl)cc1 | – | 15.1 µM (active)
57 | COc1ccc(C2SCCN2S(=O)(=O)c2ccccc2)cc1OC (stereo not given) | 31.4 | –
58 | CCn1cc(C(=O)NCC(=O)NC(C)(C)CO)c(=O)c2cc3c(cc21)OCO3 | 33.4 | –
59 | COc1ccc(S(=O)(=O)Nc2cc(C)on2)cc1NC(C)=O | 8.11 | –
60 | O=C1N[C@@H](Cc2ccccc2)C(=O)N2[C@H]1C[C@]1(Br)c3ccccc3N(S(=O)(=O)c3ccccc3)[C@H]21 | -39.5 | –
61 | Cc1ccc(OCCNC(=O)CCNS(=O)(=O)c2ccc(Br)cc2)cc1 | 71.1 | –
62 | COc1ccc(C(=O)N(Cc2ccccc2)c2ccc(C)cc2)cc1S(=O)(=O)N1CCOCC1 | -68.2 | –
63 | Cc1cccc(NC(=O)c2nnn(-c3cccc(C(F)(F)F)c3)c2N)c1 | – | 5.86 µM (active)
64 | CCCCOC(=O)c1[nH]c(C)c(C(=O)OC)c1C | -31.2 | –
65 | COc1ccccc1OCCOc1ccc(/C=C2\C(=N)N3N=C(C)SC3=NC2=O)cc1 | 21.5 | –
66 | COC(=O)CSc1nnc(NC(=O)CCc2ccccc2)s1 | 12.1 | –
67 | CCOC(=O)c1cn(Cc2cccc(C)c2)nn1 | -7.81 | –
68 | COc1ccc(C(=O)COC(=O)Cn2cnc3c2c(=O)n(C)c(=O)n3C)c(OC)c1 | -24.7 | –
69 | COc1ccc(CNS(=O)(=O)c2ccc(NC(=O)N3CCCCC3)cc2)cc1 | -9.06 | –
70 | CN(CCc1ccccn1)C1CCCN(S(=O)(=O)c2ccccc2Cl)C1 (stereo not given) | -0.441 | –
71 | COc1ccc(NC(=O)CN(C)CC(=O)Nc2cccc(C(F)(F)F)c2)cc1 | -20.6 | –
72 | COc1ccc(N(CC(=O)Nc2cc(OC)cc(OC)c2)S(=O)(=O)c2c(C)n[nH]c2C)cc1 | 3.89 | –
73 | COC(=O)C1(C)CC1(c1ccccc1)c1ccccc1 (stereo not given) | -11.4 | –
74 | Cc1cccc(OCCC(=O)Nc2ccccc2C(N)=O)c1 | 34.7 | –
75 | CCN(CC)CCC(c1ccc2c(c1)OCO2)c1c(OC)cc(OC)c2c(-c3ccccc3)cc(=O)oc12 (stereo not given) | – | 5.22 µM (active)

Row | Compound | activity change, negative = inhibition [%] | Potency
76 | CCN(CC(=O)NCc1cccs1)C(=O)c1cccc(S(=O)(=O)Nc2ccccc2OC)c1 | 15.4 | –
77 | Cc1nn(Cc2ccccc2)c(C)c1C(=O)N1CCN(CC(=O)Nc2ccccc2Cl)CC1 | – | 13.1 µM (active)
78 | CC(NS(=O)(=O)c1ccc(Cl)cc1)C(=O)Nc1ccc2c(c1)OCCO2 (stereo not given) | 30.4 | –
79 | O=C(NCCS(=O)(=O)c1ccc(Br)cc1)c1ccccc1Cl | 25.8 | –
80 | CCn1c(SCC(=O)NCC2CCCO2)nc2ccccc21 (stereo not given) | -7.07 | –
81 | Cc1ccc(Cn2c(SCC(=O)N/N=C/c3ccccc3OCC(=O)O)nc3ccccc32)cc1 | 2.77 | –
82 | Nc1cc(OC(=O)c2ccccc2Br)nn1S(=O)(=O)c1ccccc1 | 48.3 | –
83 | CCOc1ccc(CNC(=O)CCC(=O)N2CCSc3ccccc32)cc1 | -23.6 | –
84 | O=C(Cn1c(-c2cncs2)nc2ccccc21)NC1CCCC1 | – | 9.28 µM (active)
85 | Fc1ccccc1N=C1Nc2cccc3cccc1c23 | 5.56 | –
86 | COCCN(C(=S)Nc1ccccc1OC)C1CCN(C(C)C)CC1 | -15.9 | –
87 | CCCCn1c(N)c(N(CCOC)C(=O)c2cccc(OCc3ccccc3)c2)c(=O)[nH]c1=O | -15.2 | –
88 | COc1ccc(NC(=O)COC(=O)c2n[nH]c3ccccc23)c(OC)c1 | 11.9 | –
89 | Cc1cccc(-c2ncc(CN3CCC(CO)(CCCc4ccccc4)CC3)cn2)c1 | – | 9.28 µM (active)
90 | COc1ccc(CNC(=O)CNC(=O)c2sc3ccccc3c2Cl)cc1OC | 0.724 | –
91 | O=C(CCc1ccccc1)NCc1cccnc1 | 12.9 | –
92 | CN1CCN(Cc2ccccc2C(F)(F)F)CC1 | -13.6 | –
93 | CC(C(=O)N(C)CC(=O)Nc1ccccc1C(F)(F)F)N1C(=O)c2ccccc2C1=O (stereo not given) | -12.6 | –
94 | CC(O)c1nc2ccccc2n1Cc1ccc([N+](=O)[O-])cc1 (stereo not given) | – | 1.85 µM (active)
95 | CC(C)Sc1ncnc2c1cnn2-c1ccccc1 | -5.57 | –
96 | CCC(=O)c1cn(CCOc2ccccc2OC)c2ccccc12 | – | 13.1 µM (active)
97 | COc1ccccc1C(=O)NC(CCSC)C(=O)N1CCN(C(C)=O)CC1 (stereo not given) | 31.3 | –
98 | CCN(CC(=O)NCC(=O)Nc1cccc(C)c1C)Cc1ccccc1 | -12.1 | –
99 | COc1ccccc1OCC(O)CN1CCOCC1 (stereo not given) | -29 | –
100 | CN(CC(=O)Nc1ccc(Cl)cc1)C(=O)CNC(=O)c1ccc2ccccc2c1 | 34.5 | –
